From the antibiotic and cytotoxicity screens of Wong et al. (2023)
Among all 39,000 compounds or so, about 3,300 (8.5%) were called active. Many of the other results were omitted from the sample, so actives are more common in it than they were.

Each compound was assayed on HepG2 (assay: cytotoxicity call (relative viability < 0.9)). Details: 10 µM.

Row | SMILES | cytotoxicity call
1 | C[C@@H]1CN([C@@H](C)CO)C(=O)Cc2cc(NC(=O)CCCCCC(=O)Nc3ccccc3N)ccc2O[C@H]1CN(C)Cc1ccc(C(F)(F)F)cc1 | inactive
2 | NC[C@H](c1ccccc1Cl)N1CCOCC1 | inactive
3 | C[C@H]1CN([C@@H](C)CO)C(=O)Cc2cc(NC(=O)CCC(F)(F)F)ccc2O[C@H]1CN(C)Cc1ccc(C(F)(F)F)cc1 | inactive
4 | Cc1noc(C)c1NC(=O)N(C)C[C@H]1Oc2ccc(NS(C)(=O)=O)cc2CC(=O)N([C@@H](C)CO)C[C@H]1C | inactive
5 | O=C1N(Cc2ccccc2)Cc2ccccc2C[C@]12N=C(c1ccc(OCCCO)cc1)O[C@@H]2c1ccccc1 | inactive
6 | C[C@@H]1CN([C@@H](C)CO)C(=O)c2cc(NS(=O)(=O)c3ccccc3)ccc2O[C@H]1CN(C)Cc1ccc(Cl)c(Cl)c1 | inactive
7 | C[C@H](CO)N1C[C@H](C)[C@H](CN(C)Cc2ccc3c(c2)OCCN3C)OCc2ccccc2-c2c(n(C)c3ccccc23)C1=O | inactive
8 | C[C@H]1CN([C@@H](C)CO)C(=O)Cc2cc(NC(=O)Nc3ccccc3)ccc2O[C@H]1CN(C)Cc1ccc(Cl)c(Cl)c1 | active
9 | C[C@@H]1CN([C@H](C)CO)C(=O)c2cc(C#Cc3ccccc3)cnc2O[C@@H]1CN(C)S(=O)(=O)c1ccccc1F | inactive
10 | Cc1ccc(S(=O)(=O)Nc2cccc3c2O[C@@H](CN(C)S(=O)(=O)c2ccc(F)cc2)[C@H](C)CN([C@@H](C)CO)C3=O)cc1 | inactive
11 | C[C@H]1CCCCO[C@@H](CN(C)C(=O)Nc2ccc(F)cc2)[C@@H](C)CN([C@@H](C)CO)C(=O)c2cc(NC(=O)Nc3ccccc3)ccc2O1 | inactive
12 | C[C@H]1CN([C@@H](C)CO)C(=O)Cc2cc(N(C)C)ccc2O[C@@H]1CN(C)S(=O)(=O)c1cn(C)cn1 | inactive
13 | O=C1N[C@H](Cc2c[nH]c3ccccc23)COC(=O)[C@@H](Cc2ccc(F)cc2)CCC=CC[C@H]1CC(=O)N(CCO)Cc1ccccc1 | active
14 | COc1ccc(S(=O)(=O)N(C)C)cc1 | inactive
15 | CN(C)Cc1nc2c([nH]1)c(=O)[nH]c(=O)n2C | active
16 | Cc1noc(C)c1S(=O)(=O)Nc1ccc2c(c1)C(=O)N([C@H](C)CO)C[C@@H](C)[C@H](CN(C)Cc1ccc(C(F)(F)F)cc1)OCCCC[C@@H](C)O2 | inactive
17 | CO[C@H]1CN(C)C(=O)c2cc(NS(C)(=O)=O)ccc2OC[C@@H](C)N(C(=O)C2CCOCC2)C[C@H]1C | inactive
18 | COc1ccc(CN(C)C[C@H]2Oc3ccc(NS(=O)(=O)c4c(C)noc4C)cc3CC(=O)N([C@H](C)CO)C[C@@H]2C)cc1 | inactive
19 | C[C@@H]1CN([C@@H](C)CO)C(=O)c2cccc(NC(=O)CCCCCC(=O)Nc3ccccc3N)c2O[C@H]1CN(C)Cc1ccc(Cl)c(Cl)c1 | inactive
20 | C[C@@H]1CCCCO[C@@H](CN(C)CC2CCCCC2)[C@H](C)CN([C@H](C)CO)C(=O)c2cc(NC(=O)Nc3ccc(C(F)(F)F)cc3)ccc2O1 | active
21 | Cc1nc(COP(=O)(O)O)cc2c1[O][Mn][O]c1c(cc(COP(=O)(O)O)nc1C)CN(CC(=O)O)CCN(CC(=O)O)C2 | inactive
22 | C[C@@H]1CCCCO[C@@H](CN(C)Cc2ccccc2)[C@H](C)CN([C@@H](C)CO)C(=O)c2cc(NC(=O)Nc3ccc(C(F)(F)F)cc3)ccc2O1 | active
23 | c1ccc(NC2CCCCC2)nc1 | inactive
24 | C[C@@H]1CN([C@@H](C)CO)C(=O)c2cc(NC(=O)Cc3ccccc3)ccc2O[C@H]1CN(C)S(=O)(=O)c1ccccc1 | inactive

Row | SMILES | cytotoxicity call
25 | CC(C)N1C[C@H](C)[C@@H](CN(C)Cc2ccc(Oc3ccccc3)cc2)Oc2c(C(=O)Nc3ccncc3)cccc2C1=O | inactive
26 | NCc1cnc2ccccc2c1 | inactive
27 | C(=N\c1ccccc1)/c1ccccc1 | inactive
28 | C[C@@H]1CCCCO[C@H](CN(C)S(=O)(=O)c2cccs2)[C@H](C)CN([C@H](C)CO)C(=O)c2cc(NC(=O)Cc3ccccc3)ccc2O1 | inactive
29 | C[C@H](CO)N1C[C@H](C)[C@@H](CN(C)C(=O)Nc2ccc3c(c2)OCO3)Oc2ccc(NC(=O)Nc3ccc(C(F)(F)F)cc3)cc2CC1=O | inactive
30 | CCCNC(=O)N[C@H]1CC[C@H](CC(=O)N2CCN(C)CC2)O[C@H]1CO | inactive
31 | C[C@H]1CN([C@@H](C)CO)C(=O)c2cc(NC(=O)Nc3ccc(C(F)(F)F)cc3)ccc2O[C@@H]1CN(C)Cc1ccccc1 | inactive
32 | OC[C@@H]1CC[C@@H]2O[C@H](CCc3ccc(C#Cc4ccccc4)cc3)[C@@H](n3cc(-c4ccccc4)nn3)C[C@@H]2O1 | active
33 | Cc1ccc(S(=O)(=O)Nc2ccc3c(c2)C(=O)N([C@@H](C)CO)C[C@H](C)[C@@H](CN(C)C(=O)Nc2ccc(C(F)(F)F)cc2)OCCCC[C@@H](C)O3)cc1 | active
34 | COc1ccc(C(=O)C=Cc2ccccc2)cc1 | active
35 | CNC(=O)Nc1ccc(S(N)(=O)=O)cc1 | inactive
36 | CCS(=O)(=O)N1C[C@]2(CCN(CC2)Cc2cccc(c2)OC)c2c([nH]c3cc(ccc23)OC)[C@@H]1CO | inactive
37 | Cc1noc(C)c1S(=O)(=O)N(C)C[C@@H]1OCCCC[C@@H](C)Oc2ccc(NC(=O)Nc3ccccc3)cc2C(=O)N([C@H](C)CO)C[C@@H]1C | inactive
38 | C[C@H]1CN([C@@H](C)CO)C(=O)c2cc(NC(=O)Nc3ccccc3)ccc2O[C@H]1CN(C)Cc1ccc(-c2ccccc2)cc1 | inactive
39 | COc1ccc(S(=O)(=O)Nc2ccc3c(c2)C(=O)N([C@@H](C)CO)C[C@H](C)[C@H](CN(C)C(=O)Nc2ccc(C(F)(F)F)cc2)OCCCC[C@H](C)O3)cc1 | inactive
40 | C[C@H]1CN([C@@H](C)CO)C(=O)c2cc(NC(=O)C3CCCCC3)ccc2O[C@H]1CN(C)Cc1ccc(-c2ccccc2)cc1 | active
41 | CCOC(=O)c1cc2c(c(-c3cccc(Br)c3)n1)[C@@H](CCOC)N([S@](=O)C(C)(C)C)C2 | inactive
42 | CC(C)NC(=O)Nc1ccc2c(c1)CC(=O)N([C@@H](C)CO)C[C@@H](C)[C@H](CN(C)Cc1ccc(Oc3ccccc3)cc1)O2 | inactive
43 | C[C@H]1CN([C@@H](C)CO)C(=O)c2cc(NC(=O)Cc3cn(C)c4ccccc34)ccc2O[C@H]1CN(C)Cc1ccc(Cl)c(Cl)c1 | inactive
44 | C[C@@H]1CN([C@@H](C)CO)C(=O)c2cc(C#CCc3ccccc3)cnc2O[C@H]1CN(C)C(=O)C1CCOCC1 | inactive
45 | C[C@@H]1CN([C@@H](C)CO)C(=O)c2cc(NC(=O)CCC(F)(F)F)ccc2O[C@@H](C)CCCCO[C@H]1CN(C)Cc1ccc2c(c1)OCO2 | inactive
46 | CCS(=O)(=O)Nc1ccc2c(c1)C(=O)N(C)[C@@H]1CC[C@H](CC(=O)NCc3ccccc3F)O[C@H]1CO2 | inactive
47 | CN1CCN(C(=O)C[C@H]2CC[C@@H]3[C@H](COC[C@H](O)CN3Cc3ccc4c(c3)OCO4)O2)CC1 | inactive
48 | CC(C)(C)NCCCCOc1ccc(Cl)cc1C(C)(C)C | active

Row | SMILES | cytotoxicity call
49 | O=C(C[C@H]1C=C[C@H](NC(=O)Cc2ccccn2)[C@H](CO)O1)NCCc1ccncc1 | inactive
50 | Cc1noc(C)c1S(=O)(=O)Nc1cccc2c1O[C@H](CN(C)S(=O)(=O)c1ccc(Cl)cc1)[C@H](C)CN([C@H](C)CO)C2=O | inactive
51 | Cc1ccc(=O)n(-c2ccccc2)c1 | inactive
52 | C[C@H]1CN([C@@H](C)CO)C(=O)c2cc(NC(=O)Cc3cn(C)c4ccccc34)ccc2O[C@H]1CN(C)Cc1ccc(-c2ccccc2)cc1 | inactive
53 | CC(=O)OC1CCC2(C)C(CCC3C2CCC2(C)C3CC3OC4(CCC(C)CO4)C(C)C32)C1 (configuration not stated) | inactive
54 | C[C@@H]1CN([C@@H](C)CO)S(=O)(=O)c2ccc(-c3cccnc3)cc2O[C@@H]1CN(C)C(=O)c1ccc2c(c1)OCO2 | inactive
55 | O=C(CS)NCCCCCCNC(=O)[C@@H]1C[C@@H]2C(=O)N[C@@H](Cc3ccccc3)C(=O)N2[C@@H]1c1ccc(O)cc1 | inactive
56 | Cc1noc(C)c1NC(=O)Nc1ccc2c(c1)CC(=O)N([C@H](C)CO)C[C@@H](C)[C@@H](CN(C)Cc1ccc(Oc3ccccc3)cc1)O2 | inactive
57 | O=C(O[C@H]1[C@H](O)[C@@H](CO)O[C@H](c2c(O)cc(O)c(C(=O)c3ccc(O)cc3)c2O)[C@H]1OC(=O)c1cc(O)c(O)c(O)c1)c1cc(O)c(O)c(O)c1 | active
58 | CNC[C@@H]1Oc2ccc(NC(=O)CCN3CCOCC3)cc2CC(=O)N([C@@H](C)CO)C[C@H]1C | inactive
59 | COc1cccc(S(=O)(=O)Nc2ccc3c(c2)OC[C@@H](C)N(C(=O)Cc2cccnc2)C[C@@H](C)[C@@H](OC)CN(C)C3=O)c1 | inactive
60 | CN1C(=O)c2cc(NC(=O)c3ccc(F)cc3)ccc2OC[C@@H]2O[C@@H](CC(=O)N3CCOCC3)CC[C@H]21 | active
61 | N[C@H]1CCCC[C@@H]1OCc1ccccc1 | inactive
62 | O=C(C[C@@H]1C=C[C@@H](NC(=O)C2CCC2)[C@H](CO)O1)NCCCN1CCOCC1 | inactive
63 | C[C@H]1CN([C@@H](C)CO)C(=O)c2cccc(NC(=O)Nc3ccc4c(c3)OCO4)c2O[C@@H]1CN(C)S(C)(=O)=O | inactive
64 | Cc1noc(C)c1S(=O)(=O)Nc1ccc2c(c1)CC(=O)N([C@H](C)CO)C[C@H](C)[C@H](CN(C)S(=O)(=O)c1ccccc1)O2 | inactive
65 | C[C@H](CO)N1C[C@H](C)[C@@H](CN(C)Cc2ccc(C(=O)Nc3ccccc3N)cc2)OCc2cnnn2CCCC1=O | inactive
66 | C[C@@H](NCCC(c1ccccc1)c1ccccc1)c1ccccc1 | active
67 | C[C@H]1CCCCO[C@H](CN(C)S(=O)(=O)c2ccc(Cl)cc2)[C@@H](C)CN([C@@H](C)CO)C(=O)c2cc(NS(=O)(=O)c3ccc(F)cc3)ccc2O1 | active
68 | C[C@@H]1CCCCO[C@@H](CN(C)C(=O)Nc2cccc3ccccc23)[C@@H](C)CN([C@H](C)CO)C(=O)c2cc(NS(C)(=O)=O)ccc2O1 | inactive
69 | C[C@H](CO)N1C[C@H](C)[C@H](CN(C)Cc2ccc(Oc3ccccc3)cc2)Oc2c(NC(=O)NC3CCCCC3)cccc2C1=O | active
70 | C[C@@H]1CCCCO[C@@H](CN(C)Cc2ccccc2)[C@H](C)CN([C@@H](C)CO)C(=O)c2cc(NC(=O)Nc3cccc4ccccc34)ccc2O1 | inactive
71 | CC(C)(C)OC(=O)CC[C@]12N=C(c3ccc(OCCCO)cc3)O[C@H]1c1ccccc1CN(Cc1ccccc1)C2=O | inactive
72 | COc1ccc(NC(=O)N(C)C[C@@H]2OCCCC[C@H](C)Oc3ccc(NS(=O)(=O)c4ccccc4)cc3C(=O)N([C@@H](C)CO)C[C@@H]2C)cc1 | inactive
